Test results as given in PubChem BioAssay (NCI).
Compounds without any hit were thinned out: in the full panel of roughly 83,000, 20% have a hit.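 Treatment: one concentration, 48 hours, 96-well format. Scoring: percent growth, with anything below 10 considered active.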 The source made the active and inactive calls.

Experiments:
Test in all cases: NCI-60 one-dose screen, 48 h (100 = growth as untreated, 0 = no growth, -100 = all killed)
Conditions in all cases: 10 µM unless noted
[1] = tested on: HCT-15 colon
[2] = tested on: HT29 colon
[3] = tested on: SNB-75 CNS
[4] = tested on: SNB-19 CNS
[5] = tested on: U251 CNS
[6] = tested on: PC-3 prostate
[7] = tested on: SK-MEL-5 melanoma
[8] = tested on: UACC-62 melanoma
[9] = tested on: LOX IMVI melanoma
[10] = tested on: SK-MEL-28 melanoma
[11] = tested on: SK-MEL-2 melanoma
[12] = tested on: EKVX NSCLC
[13] = tested on: SN12C renal
[14] = tested on: UO-31 renal
[15] = tested on: TK-10 renal
[16] = tested on: ACHN renal
[17] = tested on: CAKI-1 renal
[18] = tested on: A498 renal
[19] = tested on: CCRF-CEM leukemia
[20] = tested on: MOLT-4 leukemia

Measured: growth

CCN=C1C=CC(=C(c2ccc(N(CC)CC)cc2)c2ccc(N(CC)CC)cc2)c2ccccc21
active: [1] -70.9% | [2] -59.7% | [3] -22% | [4] -57.8% | [5] -89.1% | [6] -66.8% | [7] -99.5% | [8] -37.4% | [9] -64.6% | [10] -67.6% | [11] -76.3% | [12] -40% | [13] -34.2% | [14] -65.4% | [15] -51.9% | [16] -94.9% | [17] -86.3% | [18] -89.3% | [19] 1.05% | [20] -25.7%

C=C(C)[C@@H]1CC[C@]2(C)[C@H](CC=C3[C@@H]4[C@@H](C)[C@H](C)CC[C@]4(C(N)=O)CC[C@]32C)[C@@]1(C)CCC#N
active: [1] 9.25% [100 µM] | [2] -32.6% [100 µM] | [3] -5.4% [100 µM] | [5] -59.3% [100 µM] | [7] -87.9% [100 µM] | [8] -63.9% [100 µM] | [9] -92.9% [100 µM] | [10] -67.8% [100 µM] | [11] -62.5% [100 µM] | [13] -75.7% [100 µM] | [14] -91.5% [100 µM] | [15] -10.2% [100 µM] | [16] -1.6% [100 µM] | [17] 6.4% [100 µM] | [18] -33.6% [100 µM] | [19] -7.62% [100 µM] | [20] -1.01% [100 µM]
inactive: [4] 16.2% [100 µM] | [6] 12.2% [100 µM] | [12] 11.8% [100 µM]

CCOC(=O)c1ccc2nc(-c3c(C)nn(-c4ccccc4)c3N3CCOCC3)[nH]c2c1
inactive: [1] 103% | [2] 110% | [3] 84.9% | [4] 98.6% | [5] 90.8% | [6] 86.9% | [7] 94.2% | [8] 77.5% | [9] 82% | [10] 110% | [11] 110% | [12] 87.5% | [13] 90.9% | [14] 69.1% | [15] 147% | [16] 86.2% | [17] 78.6% | [18] 70.4% | [19] 88.8% | [20] 84.4%

Cn1cc(-c2noc(-c3cn(C)c4ncc(F)cc34)n2)c2cc(Br)ccc21
inactive: [1] 76% | [2] 47.3% | [3] 61.2% | [4] 75.9% | [5] 29.4% | [6] 75.3% | [7] 83.9% | [8] 76.1% | [9] 70.7% | [10] 83.7% | [11] 103% | [12] 58.4% | [13] 60.2% | [14] 79.8% | [15] 46.5% | [16] 40.3% | [17] 53.5% | [18] 91.9% | [19] 80.8% | [20] 71.1%

CC(=O)Nc1ccc(C=Nc2ccc3ccccc3c2)cc1
inactive: [1] 105% | [2] 105% | [3] 77.7% | [4] 92.9% | [5] 113% | [6] 96.5% | [7] 99.6% | [8] 97.2% | [9] 114% | [10] 108% | [11] 121% | [12] 116% | [13] 99% | [14] 98.5% | [15] 106% | [16] 118% | [17] 47.4% | [18] 108% | [19] 93% | [20] 100%

CCOc1ccc(/C=C(\C#N)c2cc3ccccc3[nH]2)cc1
inactive: [1] 28.8% | [2] 13.8% | [3] 67.1% | [4] 80.2% | [5] 41.7% | [6] 68.2% | [7] 72.2% | [8] 43.9% | [9] 46.4% | [10] 69.7% | [11] 36.1% | [12] 72.5% | [13] 62.7% | [14] 69.5% | [15] 79.3% | [16] 81.8% | [17] 40.3% | [18] 56.9% | [19] 63.4% | [20] 31.2%

COc1ncnc2c(-c3ccccc3)cn(COCc3ccccc3)c12
inactive: [1] 42.6% | [2] 47.8% | [3] 99.8% | [4] 78% | [5] 60.1% | [6] 25.2% | [8] 40.4% | [9] 56% | [10] 77.9% | [11] 34.5% | [12] 41.4% | [13] 66.6% | [14] 44.2% | [15] 43.1% | [16] 51% | [17] 64.3% | [18] 51.9% | [19] 41.1%
active: [7] 5.61% | [20] 7.9%

O=C(NCc1ccc(Cn2c(=O)sn(-c3ccccc3)c2=O)cc1)OCc1ccc2c(Br)cc(Br)c(O)c2n1
active: [1] -10.2% | [2] -66.6% | [3] -93.8% | [5] -83.6% | [6] -56.1% | [7] -97.4% | [8] -76.1% | [9] -92.3% | [10] -69.9% | [11] -52.4% | [12] -92.3% | [13] -61.4% | [14] -100% | [15] -90.5% | [16] -100% | [17] -74.9% | [18] -41.6% | [19] 4.61% | [20] 2%
inactive: [4] 19.2%

COc1ccc(C2=C(c3cn(C)c4ccccc34)C(=O)OC2)cc1OC
inactive: [1] 23.7% | [4] 38.3% | [5] 35.1% | [6] 21.3% | [7] 16.4% | [8] 26.8% | [9] 49.6% | [10] 69.9% | [11] 33.6% | [12] 53% | [13] 36.9% | [14] 25% | [15] 61.4% | [16] 34% | [17] 25.6% | [19] 31.2% | [20] 32.4%
active: [2] 6.9% | [3] -29.3% | [18] -10.9%

COc1ccc2c(c1)C(C)Cc1c(Cl)nc(C)nc1N2C (stereo not given)
inactive: [1] 18.4% | [3] 39.3% | [4] 24.7% | [5] 21.9% | [6] 14.8% | [7] 24% | [8] 27% | [9] 43.7% | [10] 80.1% | [11] 37.3% | [12] 34.4% | [13] 32.6% | [14] 50.9% | [15] 44.4% | [16] 55.2% | [17] 25.4% | [19] 14.7% | [20] 20.3%
active: [2] -13.3% | [18] -5.78%

C[C@H]1[C@H](C)CC[C@]2(C(=O)O)CC[C@]3(C)C(=CC[C@@H]4[C@@]5(C)C/C(=C/c6cccnc6)[C@H](O)C(C)(C)[C@@H]5CC[C@]43C)[C@H]12
active: [1] 2.04% [100 µM] | [2] -72.1% [100 µM] | [3] -3.83% [100 µM] | [4] 3.05% [100 µM] | [5] -57.2% [100 µM] | [7] -64.4% [100 µM] | [8] -70.3% [100 µM] | [9] -91.8% [100 µM] | [10] -49.1% [100 µM] | [11] -28.1% [100 µM] | [13] 3% [100 µM] | [14] -77% [100 µM] | [15] 8.85% [100 µM] | [16] 4.57% [100 µM] | [17] 7.71% [100 µM] | [19] -1.43% [100 µM] | [20] 2.42% [100 µM]
inactive: [6] 17.4% [100 µM] | [12] 15.8% [100 µM] | [18] 19% [100 µM]

Nc1ccc(NC(=O)c2ccccc2)c2c1C(=O)c1ccccc1C2=O
inactive: [1] 99% | [2] 104% | [3] 76% | [4] 102% | [5] 105% | [6] 87.2% | [7] 94.2% | [8] 101% | [9] 109% | [10] 113% | [11] 108% | [12] 76.3% | [13] 97.8% | [14] 74.2% | [15] 96.1% | [16] 92.6% | [17] 96.7% | [18] 113% | [19] 91.1% | [20] 106%

Cc1ccc2c(c1)C(C)Cc1c(Cl)ncnc1N2C (stereo not given)
active: [1] 8.93% | [2] -8.76% | [7] -86.7% | [8] 7.38% | [9] -58.1% | [11] -21.4% | [18] -19.2%
inactive: [3] 50.3% | [4] 30.4% | [5] 17.9% | [6] 14.1% | [10] 27.1% | [12] 22.2% | [13] 32.8% | [14] 18% | [15] 18.3% | [16] 32% | [17] 31% | [19] 49.7% | [20] 13.6%

CCOC(=O)c1nn(C2CCCCO2)c2ccc(NC(=O)CN3CCCC3)cc12 (stereo not given)
inactive: [1] 106% | [2] 111% | [3] 79% | [4] 95.8% | [5] 94.8% | [6] 107% | [7] 103% | [8] 98.5% | [9] 97.3% | [10] 105% | [11] 107% | [12] 95.8% | [13] 98.9% | [14] 84.4% | [15] 103% | [16] 101% | [17] 91.5% | [18] 78.9% | [19] 108% | [20] 99.3%
